# Results published in the supplement of paper PMC6555819.
# Test system: PXR:RXRa (NR concentration 270 nM, RXRa partner concentration 90 nM)
# Assay: PBM binding z-score (relative to random genomic background probes); higher = stronger binding; sequences stand for … in GC…GCGATTGACAGCGTAGAATGAAGG
# Outline: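 On custom Agilent 4×180K arrays, double-stranded probes with 34-nt variable regions carried direct-repeat seeds, single-nucleotide variants, half-site ablations or random human genomic background. Ligand-free nuclear receptor dimers were applied for 1 h, and binding was read with antibodies against each partner (one per run). Binding z-scores come from regression-normalized fluorescence, with the random background probes as reference.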
row,Sequence,PBM binding z-score
1,CATACAGGGTCAGCAAGGCCAGAGTAGGGACGGC,2.66
2,CCTACTGGGCCAAAAAAGTCATTGATGCCGATAA,-0.303
3,CCAGACAGGTGGAAGGTAACTCAGTCTGGTACGC,-0.242
4,GCTAGTTGGTCAGTAAAGGGTCACACACCGGTCG,3.32
5,TCTTGTAGCTCAAGCAGGTTAAGAAAGCCTGAGT,-0.102
6,ACTAGCAGGCCAAGGGTCACTAAAGATTAGTCCG,3
7,CCGACTGGGGCCAGGTTACCATAACGCACAGCCA,-0.136
8,ATATGTAGGTTATCGGGTCATTCAATTTGCGCAT,3.43
9,CCTTTCGGGTCACTCCAGGTTATAGCATCGGAGT,4.94
10,ACAGACAGGTGAGTGAAGGTAACTCCGCTGGACG,-0.132
11,TGTCAAAGTTCAACGGTAACGTAAGTATCCACAC,4.77
12,ATCTGTAGGTTAAGGGTCATTCAGGTTGGTTCGC,5.59
13,GGAAGGAGGGCAAAGTTGATAGCATCTGTCGACG,1.3
14,CGTCGAAGTTCAAGGTAACGTAACAGAAAGCAGC,2.28
15,AGTCAAAGTTCATCCAGGTAACGTAAGATATGCT,5.26
16,TAGCCTAGGTCATGGGCGAGTATACCACGCGAAC,1.53
17,CCAGACAGGTGAGAAGGTAACTAAGCCTCGATTA,-0.327
18,CATACAGGGTCAGCTACGCCAGAGTAGGGACGGC,2.22
19,CATACAGGGTCAGCGAGGCCAGAGTAGGGACGGC,3.02
20,AATACAGGGTCATCGCAGGCCAGAGTACGCACAG,5.07
21,TCATATAGGAAATACAGGTGAAAGTCGGCATCTA,0.596
22,TTACCAAGGTGGGCTGAGGTCGTTGATCCAACTC,2.86
